# Laboratory results published in PMC11006913.
# Assays:
# Experiment in all cases: PBM; 200 nM protein, PBS
# Settings in all cases: dsDNA, one strand shown
# [1] = molecular target: SHOX (Homo sapiens, UniProt O15266 103-189)
# [2] = molecular target: ALX4 (Homo sapiens, UniProt Q9H161 200-286)
# [3] = molecular target: ALX4 (Homo sapiens, UniProt Q9H161 200-286, Q225E)
# [4] = molecular target: ALX1 (Homo sapiens, UniProt Q15699 118-204, L144V)
# [5] = molecular target: SHOX (Homo sapiens, UniProt O15266 103-189, R173C)
# Chain of SHOX (Homo sapiens, UniProt O15266 103-189, R173C) (O15266 103-189 R173C): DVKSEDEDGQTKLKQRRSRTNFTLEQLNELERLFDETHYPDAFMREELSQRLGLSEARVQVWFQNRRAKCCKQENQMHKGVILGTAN
# [6] = molecular target: ALX1 (Homo sapiens, UniProt Q15699 118-204, L144R)
# Chain of ALX1 (Homo sapiens, UniProt Q15699 118-204, L144R) (Q15699 118-204 L144R): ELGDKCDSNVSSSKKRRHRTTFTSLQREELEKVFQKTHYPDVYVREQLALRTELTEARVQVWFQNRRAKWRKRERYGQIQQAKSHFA
# [7] = molecular target: VAX1 (Homo sapiens, UniProt Q5SQQ9 86-172)
# Chain of VAX1 (Homo sapiens, UniProt Q5SQQ9 86-172) (Q5SQQ9 86-172): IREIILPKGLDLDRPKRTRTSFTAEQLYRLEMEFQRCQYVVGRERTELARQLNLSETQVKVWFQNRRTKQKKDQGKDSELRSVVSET
# [8] = molecular target: VAX1 (Homo sapiens, UniProt Q5SQQ9 86-172, T142I)
# Chain of VAX1 (Homo sapiens, UniProt Q5SQQ9 86-172, T142I) (Q5SQQ9 86-172 T142I): as the sequence (Q5SQQ9 86-172) above, with T57I counted along it
# [9] = molecular target: ALX1 (Homo sapiens, UniProt Q15699 118-204)
# Chain of ALX1 (Homo sapiens, UniProt Q15699 118-204) (Q15699 118-204): as the sequence (Q15699 118-204 L144R) above, with R27L counted along it
# [10] = molecular target: VAX1 (Homo sapiens, UniProt Q5SQQ9 86-172, K157R)
# Chain of VAX1 (Homo sapiens, UniProt Q5SQQ9 86-172, K157R) (Q5SQQ9 86-172 K157R): as the sequence (Q5SQQ9 86-172) above, with K72R counted along it
# [11] = molecular target: HOXA7 (Homo sapiens, UniProt P31268 116-202)
# Chain of HOXA7 (Homo sapiens, UniProt P31268 116-202) (P31268 116-202): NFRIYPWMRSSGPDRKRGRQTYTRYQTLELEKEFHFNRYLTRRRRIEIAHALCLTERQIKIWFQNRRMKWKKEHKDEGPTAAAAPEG
# [12] = molecular target: HOXA7 (Homo sapiens, UniProt P31268 116-202, W177C)
# Chain of HOXA7 (Homo sapiens, UniProt P31268 116-202, W177C) (P31268 116-202 W177C): as the sequence (P31268 116-202) above, with W62C counted along it
# [13] = molecular target: HOXB6 (Homo sapiens, UniProt P17509 132-218, K202E)
# Chain of HOXB6 (Homo sapiens, UniProt P17509 132-218, K202E) (P17509 132-218 K202E): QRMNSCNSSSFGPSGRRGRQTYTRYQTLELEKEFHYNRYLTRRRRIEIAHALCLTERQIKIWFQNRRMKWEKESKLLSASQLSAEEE
# [14] = molecular target: HOXB6 (Homo sapiens, UniProt P17509 132-218)
# Chain of HOXB6 (Homo sapiens, UniProt P17509 132-218) (P17509 132-218): as the sequence (P17509 132-218 K202E) above, with E71K counted along it
# [15] = molecular target: HOXB9 (Homo sapiens, UniProt P17482 171-250)
# Chain of HOXB9 (P17482 171-250): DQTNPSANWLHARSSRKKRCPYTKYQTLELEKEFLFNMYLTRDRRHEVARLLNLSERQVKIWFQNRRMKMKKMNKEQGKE
# [16] = molecular target: MSX2 (Homo sapiens, UniProt P35548 130-214, R199I)
# Chain of MSX2 (Homo sapiens, UniProt P35548 130-214, R199I) (P35548 130-214 R199I): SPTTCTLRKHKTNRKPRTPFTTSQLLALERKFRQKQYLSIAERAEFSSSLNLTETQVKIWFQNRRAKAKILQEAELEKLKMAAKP
# [17] = molecular target: MSX2 (Homo sapiens, UniProt P35548 130-214)
# Chain of MSX2 (Homo sapiens, UniProt P35548 130-214) (P35548 130-214): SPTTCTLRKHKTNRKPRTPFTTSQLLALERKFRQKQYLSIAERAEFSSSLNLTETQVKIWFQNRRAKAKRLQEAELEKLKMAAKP
# [18] = molecular target: MSX2 (Homo sapiens, UniProt P35548 130-214, F161Y)
# Chain of MSX2 (Homo sapiens, UniProt P35548 130-214, F161Y) (P35548 130-214 F161Y): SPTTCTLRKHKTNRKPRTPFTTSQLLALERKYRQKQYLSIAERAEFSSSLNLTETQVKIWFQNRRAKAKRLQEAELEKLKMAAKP
# [19] = molecular target: HOXC9 (Homo sapiens, UniProt P31274 178-260, K195R)
# Chain of HOXC9 (Homo sapiens, UniProt P31274 178-260, K195R) (P31274 178-260 K195R): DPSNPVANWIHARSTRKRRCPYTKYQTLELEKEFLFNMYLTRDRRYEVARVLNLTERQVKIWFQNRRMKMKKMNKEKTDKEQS
# [20] = molecular target: HOXC9 (Homo sapiens, UniProt P31274 178-260)
# Chain of HOXC9 (Homo sapiens, UniProt P31274 178-260) (P31274 178-260): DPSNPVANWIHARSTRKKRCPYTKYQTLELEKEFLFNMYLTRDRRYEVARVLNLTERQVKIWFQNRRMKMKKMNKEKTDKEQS
# [21] = molecular target: HOXC9 (Homo sapiens, UniProt P31274 178-260, R193K)
# Chain of HOXC9 (Homo sapiens, UniProt P31274 178-260, R193K) (P31274 178-260 R193K): as the sequence (P31274 178-260) above, with R16K counted along it
# [22] = molecular target: HOXC9 (Homo sapiens, UniProt P31274 178-260, R222W)
# Chain of HOXC9 (Homo sapiens, UniProt P31274 178-260, R222W) (P31274 178-260 R222W): as the sequence (P31274 178-260) above, with R45W counted along it
# [23] = molecular target: PITX2 (Homo sapiens, UniProt Q99697 72-157)
# [24] = molecular target: HOXD13 (Homo sapiens, UniProt P35453 263-343, T313R)
# Chain of HOXD13 (Homo sapiens, UniProt P35453 263-343, T313R) (P35453 263-343 T313R): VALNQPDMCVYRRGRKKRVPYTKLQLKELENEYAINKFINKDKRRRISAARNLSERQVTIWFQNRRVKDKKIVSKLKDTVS
# [25] = molecular target: HOXD13 (Homo sapiens, UniProt P35453 263-343)
# Chain of HOXD13 (Homo sapiens, UniProt P35453 263-343) (P35453 263-343): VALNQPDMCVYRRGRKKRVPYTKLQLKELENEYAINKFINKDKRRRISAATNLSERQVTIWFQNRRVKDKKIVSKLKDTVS
# [26] = molecular target: HOXD13 (Homo sapiens, UniProt P35453 263-343, T313A)
# Chain of HOXD13 (Homo sapiens, UniProt P35453 263-343, T313A) (P35453 263-343 T313A): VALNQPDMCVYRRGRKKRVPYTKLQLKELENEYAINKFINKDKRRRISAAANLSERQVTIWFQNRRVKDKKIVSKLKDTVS
# Chain of SHOX (Homo sapiens, UniProt O15266 103-189) (O15266 103-189): as the sequence (O15266 103-189 R173C) above, with C71R counted along it
# Chain of ALX1 (Homo sapiens, UniProt Q15699 118-204, L144V) (Q15699 118-204 L144V): as the sequence (Q15699 118-204 L144R) above, with R27V counted along it
# Chain of ALX4 (Homo sapiens, UniProt Q9H161 200-286, Q225E) (Q9H161 200-286 Q225E): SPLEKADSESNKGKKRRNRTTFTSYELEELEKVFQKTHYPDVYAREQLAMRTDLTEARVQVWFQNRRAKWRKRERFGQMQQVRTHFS
# Chain of ALX4 (Homo sapiens, UniProt Q9H161 200-286) (Q9H161 200-286): as the sequence (Q9H161 200-286 Q225E) above, with E26Q counted along it
sequence,measurement,setting,value
CCACCCGG,binding signal,[1],"7.19 upbm affinity estimate (log intensity, higher = more binding, comparable within an allelic series)"
same,binding signal,[2],"8.21 upbm affinity estimate (log intensity, higher = more binding, comparable within an allelic series)"
same,binding signal,[3],"8.29 upbm affinity estimate (log intensity, higher = more binding, comparable within an allelic series)"
same,binding signal,[4],"6.62 upbm affinity estimate (log intensity, higher = more binding, comparable within an allelic series)"
same,binding signal,[5],"7.17 upbm affinity estimate (log intensity, higher = more binding, comparable within an allelic series)"
same,binding signal,[6],"6.65 upbm affinity estimate (log intensity, higher = more binding, comparable within an allelic series)"
same,binding signal,[7],"7.3 upbm affinity estimate (log intensity, higher = more binding, comparable within an allelic series)"
same,binding signal,[8],"7 upbm affinity estimate (log intensity, higher = more binding, comparable within an allelic series)"
same,binding signal,[9],"6.35 upbm affinity estimate (log intensity, higher = more binding, comparable within an allelic series)"
same,binding signal,[10],"7.13 upbm affinity estimate (log intensity, higher = more binding, comparable within an allelic series)"
TAACAATA,binding signal,[1],"8.71 upbm affinity estimate (log intensity, higher = more binding, comparable within an allelic series)"
same,binding signal,[11],"9.77 upbm affinity estimate (log intensity, higher = more binding, comparable within an allelic series)"
same,binding signal,[12],"8.92 upbm affinity estimate (log intensity, higher = more binding, comparable within an allelic series)"
GCAGAGCC,binding signal,[1],"7.11 upbm affinity estimate (log intensity, higher = more binding, comparable within an allelic series)"
same,binding signal,[13],"8.95 upbm affinity estimate (log intensity, higher = more binding, comparable within an allelic series)"
same,binding signal,[5],"7.16 upbm affinity estimate (log intensity, higher = more binding, comparable within an allelic series)"
same,binding signal,[14],"8.72 upbm affinity estimate (log intensity, higher = more binding, comparable within an allelic series)"
GATATGTA,binding signal,[1],"8.18 upbm affinity estimate (log intensity, higher = more binding, comparable within an allelic series)"
same,binding signal,[15],"9.76 upbm affinity estimate (log intensity, higher = more binding, comparable within an allelic series)"
same,binding signal,[5],"7.81 upbm affinity estimate (log intensity, higher = more binding, comparable within an allelic series)"
AGCTCCAG,binding signal,[1],"7.12 upbm affinity estimate (log intensity, higher = more binding, comparable within an allelic series)"
same,binding signal,[2],"7.91 upbm affinity estimate (log intensity, higher = more binding, comparable within an allelic series)"
same,binding signal,[3],"8.27 upbm affinity estimate (log intensity, higher = more binding, comparable within an allelic series)"
same,binding signal,[4],"6.26 upbm affinity estimate (log intensity, higher = more binding, comparable within an allelic series)"
same,binding signal,[5],"7.22 upbm affinity estimate (log intensity, higher = more binding, comparable within an allelic series)"
same,binding signal,[6],"6.27 upbm affinity estimate (log intensity, higher = more binding, comparable within an allelic series)"
same,binding signal,[9],"6.1 upbm affinity estimate (log intensity, higher = more binding, comparable within an allelic series)"
GCCTTGCC,binding signal,[1],"7.17 upbm affinity estimate (log intensity, higher = more binding, comparable within an allelic series)"
same,binding signal,[16],"9.62 upbm affinity estimate (log intensity, higher = more binding, comparable within an allelic series)"
same,binding signal,[5],"7.18 upbm affinity estimate (log intensity, higher = more binding, comparable within an allelic series)"
same,binding signal,[17],"9.57 upbm affinity estimate (log intensity, higher = more binding, comparable within an allelic series)"
same,binding signal,[18],"9.57 upbm affinity estimate (log intensity, higher = more binding, comparable within an allelic series)"
CAAGCTTG,binding signal,[1],"7.28 upbm affinity estimate (log intensity, higher = more binding, comparable within an allelic series)"
same,binding signal,[16],"9.71 upbm affinity estimate (log intensity, higher = more binding, comparable within an allelic series)"
same,binding signal,[5],"7.33 upbm affinity estimate (log intensity, higher = more binding, comparable within an allelic series)"
same,binding signal,[17],"9.69 upbm affinity estimate (log intensity, higher = more binding, comparable within an allelic series)"
same,binding signal,[18],"9.69 upbm affinity estimate (log intensity, higher = more binding, comparable within an allelic series)"
CGCAGTGC,binding signal,[1],"7.16 upbm affinity estimate (log intensity, higher = more binding, comparable within an allelic series)"
same,binding signal,[19],"9.74 upbm affinity estimate (log intensity, higher = more binding, comparable within an allelic series)"
same,binding signal,[20],"9.67 upbm affinity estimate (log intensity, higher = more binding, comparable within an allelic series)"
same,binding signal,[5],"7.23 upbm affinity estimate (log intensity, higher = more binding, comparable within an allelic series)"
same,binding signal,[21],"9.78 upbm affinity estimate (log intensity, higher = more binding, comparable within an allelic series)"
same,binding signal,[22],"9.73 upbm affinity estimate (log intensity, higher = more binding, comparable within an allelic series)"
TATTAGGA,binding signal,[1],"10.1 upbm affinity estimate (log intensity, higher = more binding, comparable within an allelic series)"
same,binding signal,[23],"9.87 upbm affinity estimate (log intensity, higher = more binding, comparable within an allelic series)"
CCGGGACG,binding signal,[1],"7.24 upbm affinity estimate (log intensity, higher = more binding, comparable within an allelic series)"
same,binding signal,[5],"7.27 upbm affinity estimate (log intensity, higher = more binding, comparable within an allelic series)"
CCCACTCG,binding signal,[1],"7.04 upbm affinity estimate (log intensity, higher = more binding, comparable within an allelic series)"
same,binding signal,[5],"7.12 upbm affinity estimate (log intensity, higher = more binding, comparable within an allelic series)"
CCGGGCGA,binding signal,[1],"7.31 upbm affinity estimate (log intensity, higher = more binding, comparable within an allelic series)"
same,binding signal,[5],"7.22 upbm affinity estimate (log intensity, higher = more binding, comparable within an allelic series)"
CGAGCGCA,binding signal,[1],"7.22 upbm affinity estimate (log intensity, higher = more binding, comparable within an allelic series)"
same,binding signal,[5],"7.31 upbm affinity estimate (log intensity, higher = more binding, comparable within an allelic series)"
AGGGCAGC,binding signal,[1],"6.98 upbm affinity estimate (log intensity, higher = more binding, comparable within an allelic series)"
same,binding signal,[24],"9.54 upbm affinity estimate (log intensity, higher = more binding, comparable within an allelic series)"
same,binding signal,[5],"7.18 upbm affinity estimate (log intensity, higher = more binding, comparable within an allelic series)"
same,binding signal,[25],"9.49 upbm affinity estimate (log intensity, higher = more binding, comparable within an allelic series)"
same,binding signal,[26],"9.66 upbm affinity estimate (log intensity, higher = more binding, comparable within an allelic series)"
AAGGCTCC,binding signal,[1],"7.08 upbm affinity estimate (log intensity, higher = more binding, comparable within an allelic series)"
same,binding signal,[5],"7.1 upbm affinity estimate (log intensity, higher = more binding, comparable within an allelic series)"
GACAGCCC,binding signal,[1],"7.16 upbm affinity estimate (log intensity, higher = more binding, comparable within an allelic series)"
same,binding signal,[5],"7.16 upbm affinity estimate (log intensity, higher = more binding, comparable within an allelic series)"
CTCCTCCC,binding signal,[1],"7.03 upbm affinity estimate (log intensity, higher = more binding, comparable within an allelic series)"
same,binding signal,[5],"7.12 upbm affinity estimate (log intensity, higher = more binding, comparable within an allelic series)"
AGCCACCG,binding signal,[1],"7.07 upbm affinity estimate (log intensity, higher = more binding, comparable within an allelic series)"
same,binding signal,[24],"9.53 upbm affinity estimate (log intensity, higher = more binding, comparable within an allelic series)"
same,binding signal,[5],"7.05 upbm affinity estimate (log intensity, higher = more binding, comparable within an allelic series)"
same,binding signal,[25],"9.56 upbm affinity estimate (log intensity, higher = more binding, comparable within an allelic series)"
same,binding signal,[26],"9.66 upbm affinity estimate (log intensity, higher = more binding, comparable within an allelic series)"
